Test results from PubChem BioAssay (NCI).
About 83,000 compounds went through this panel and 20% of them were active in at least one assay; those are over-represented in the sample as a whole.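 Activity criterion: percent growth below 10, measured after cells in 96-well plates were exposed to a single compound concentration for 48 hours.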 The source made the active and inactive calls.

What was measured:
Experiment in all cases: NCI-60 one-dose screen, 48 h (100 = growth as untreated, 0 = no growth, -100 = all killed)
Conditions in all cases: 10 µM unless noted
[1] = tested on: SK-MEL-2 melanoma
[2] = tested on: SN12C renal
[3] = tested on: UO-31 renal
[4] = tested on: TK-10 renal
[5] = tested on: ACHN renal
[6] = tested on: CAKI-1 renal
[7] = tested on: A498 renal
[8] = tested on: CCRF-CEM leukemia
[9] = tested on: MOLT-4 leukemia
[10] = tested on: SR leukemia
[11] = tested on: RPMI-8226 leukemia
[12] = tested on: OVCAR-8 ovarian
[13] = tested on: OVCAR-5 ovarian
[14] = tested on: OVCAR-4 ovarian
[15] = tested on: SK-OV-3 ovarian
[16] = tested on: IGROV1 ovarian
[17] = tested on: HS 578T breast
[18] = tested on: NCI/ADR-RES ovarian
[19] = tested on: OVCAR-3 ovarian

Measured: growth

N#Cc1ncc(-c2ccc(F)c(F)c2F)c(NC2CCCCCC2)n1
inactive: [1] 95.8% | [2] 78.2% | [3] 68.9% | [4] 91.5% | [5] 84.7% | [6] 79% | [7] 124% | [8] 33.4% | [9] 68.1% | [10] 69.5% | [11] 63.1% | [12] 86.1% | [13] 94.2% | [14] 81.1% | [15] 95.8% | [16] 83.8% | [17] 75.9% | [18] 83.8%

CCOC(=O)c1ccccc1NC(c1ccccc1)c1ccc2cccnc2c1O (stereo not given)
inactive: [1] 50.9% | [2] 35.2% | [3] 21% | [4] 37.3% | [5] 14.4% | [6] 15.9% | [7] 38.4% | [9] 12.6% | [10] 17.7% | [11] 17.5% | [12] 17% | [13] 53.7% | [14] 21.5% | [15] 14.1% | [19] 32.6% | [17] 71.6% | [18] 11.9%
active: [8] 9.7%

COC1=CC(c2ccc[nH]2)=N/C1=C\c1[nH]c(C)c(CCCn2cc(CCCCCCCCC[C@@H]3Cc4cc(O)ccc4C4CC[C@]5(C)[C@@H](O)CC[C@H]5C43)nn2)c1C (stereo not given in full)
inactive: [1] 69.7% | [2] 62.4% | [3] 49.8% | [4] 109% | [5] 40.8% | [6] 71% | [7] 62.1% | [8] 28.1% | [9] 67.1% | [10] 66.7% | [12] 70.4% | [13] 32% | [16] 78.1% | [19] 63.2% | [17] 55.7%

C=CCn1c(C)nc2ccc(Nc3nc(Nc4ccc(F)cc4)nc4ccccc34)cc21
inactive: [1] 58.1% | [2] 66.2% | [3] 37.4% | [4] 82.3% | [5] 67.6% | [6] 58.2% | [7] 59.9% | [8] 22.5% | [10] 22.4% | [12] 33.4% | [13] 81.3% | [14] 48.3% | [15] 98.6% | [16] 51.1% | [19] 51.2% | [17] 54.4% | [18] 38.4%
active: [9] -5.55%

O=C(CCCn1c2c(sc3ccccc32)c(=O)n2nnc(-c3ccccc3)c12)NCCc1cnc[nH]1
active: [1] -90.3% | [2] 1.75% | [3] -90.3% | [4] -89.4% | [5] -19.4% | [6] -84% | [11] -4.25% | [12] -50.6% | [13] -82.1% | [14] -92.5% | [15] 5.51% | [19] -49.7%
inactive: [7] 27.2% | [8] 38.4% | [9] 79.4% | [10] 55.2% | [17] 23.4% | [18] 21.2%

COc1ccc(C2CC(c3cccs3)=NN2c2ccc(S(=O)(=O)NC(=O)NCc3cccc(OC)c3)cc2)cc1 (stereo not given)
inactive: [1] 57.6% | [2] 112% | [3] 87.2% | [4] 96% | [5] 93.2% | [6] 94.7% | [7] 102% | [8] 88.1% | [9] 94.7% | [10] 75.8% | [11] 95.3% | [12] 107% | [13] 113% | [15] 82.6% | [16] 108% | [19] 106% | [17] 97.5% | [18] 103%

Nc1c(C(=O)Nc2cccc(C(F)(F)F)c2)sc2nc3c(cc12)C(O)CCC3 (stereo not given)
active: [7] -2.02% | [19] 2.06%
inactive: [1] 30.7% | [2] 51.5% | [3] 49.9% | [4] 54.6% | [5] 54.6% | [6] 30.1% | [8] 14.5% | [9] 24.7% | [10] 24% | [12] 46.2% | [13] 53.5% | [14] 58.5% | [15] 25.7% | [16] 54.4% | [17] 51.2% | [18] 22.5%

Nc1c(C(=O)Nc2c(Cl)cccc2Cl)sc2nc3c(cc12)CCCCC3
inactive: [1] 62.8% | [2] 61.7% | [3] 63.9% | [4] 69% | [5] 58.5% | [6] 69.4% | [7] 30% | [8] 43.7% | [9] 54.4% | [10] 16.7% | [12] 51.8% | [13] 79.8% | [15] 56.6% | [16] 73% | [19] 52.8% | [17] 59% | [18] 53.5%

CCn1cc(C(=O)O)c(=O)c2cc(F)c(N3CCN(S(=O)(=O)c4c(C)cc(C)cc4C)CC3)cc21
inactive: [1] 88.7% | [2] 88.5% | [3] 33.1% | [4] 97.5% | [5] 75.8% | [6] 89.5% | [7] 78.9% | [8] 81.8% | [9] 75.9% | [10] 64.7% | [11] 64.1% | [12] 81.5% | [13] 88.6% | [15] 101% | [16] 79.4% | [19] 89.2% | [18] 84.8%

COc1cc(/C=C2\CCCC3=C2N=C2SC(C)=NN2C3c2cc(OC)c(OC)c(OC)c2)cc(OC)c1OC (stereo not given)
active: [2] -5.64% | [3] 8.14% | [5] -7.34% | [6] -38.1% | [7] -0.731% | [8] -10% | [9] -7.59% | [10] 4.78% | [11] -25.6% | [12] 4.84% | [18] 8.69%
inactive: [1] 77.5% | [4] 75.9% | [13] 67.3% | [14] 54.3% | [16] 24.4% | [19] 21.2% | [17] 25%

COc1ccc(/C=C/c2nc(N3CCOCC3)c3nc(Cl)c(Cl)cc3n2)cc1OC
inactive: [1] 99.1% | [2] 98.3% | [3] 108% | [4] 104% | [5] 100% | [6] 93.7% | [7] 93.7% | [8] 99.3% | [9] 87.6% | [10] 83.3% | [12] 99% | [13] 109% | [14] 108% | [15] 105% | [18] 99.4%

O=C(N/N=C/c1c(Cl)cccc1Cl)c1ccccc1Nc1ccnc(C(F)(F)F)c1
inactive: [1] 69.6% | [2] 75.7% | [3] 84.1% | [4] 95.4% | [5] 78.8% | [6] 77.6% | [7] 73.6% | [8] 81.6% | [9] 63.4% | [10] 103% | [11] 89.7% | [12] 64.8% | [13] 97.8% | [14] 63.9% | [15] 76.9% | [19] 110% | [17] 82.7% | [18] 67.6%

Cc1cccc(NC(=O)c2sc3nc4c(cc3c2N)CCC4)c1C
active: [7] 8.64% | [11] -5.02% | [18] -16.2%
inactive: [1] 26.3% | [2] 41.2% | [3] 43.4% | [4] 35% | [5] 48.4% | [6] 30.5% | [8] 10.7% | [9] 22.6% | [10] 25% | [12] 14.1% | [13] 44% | [15] 37.9% | [16] 44.6% | [17] 28.6%

COc1cc2nc(SCc3cc(OC)c(OC)c(OC)c3)n(Cc3ccccc3)c(=O)c2cc1OC
active: [1] -9.82% | [7] -5.24% | [10] 6.25% | [19] 6.2% | [18] -15.8%
inactive: [2] 41.2% | [3] 34.7% | [4] 64.3% | [5] 39.2% | [6] 25.7% | [8] 23% | [9] 16.7% | [11] 54.8% | [13] 53.7% | [14] 44.2% | [15] 29.8% | [16] 39.2% | [17] 26.7%

CC(=O)Nc1ccc(S(=O)(=O)N2C(=O)CCC2C(=O)Nc2ccccc2)cc1 (stereo not given)
active: [6] 9.53% | [7] 2.01%
inactive: [1] 43.9% | [2] 40.4% | [3] 14.1% | [4] 27.5% | [5] 30.4% | [8] 17.7% | [9] 28.8% | [10] 28% | [11] 26.7% | [12] 40.4% | [13] 58.4% | [14] 39.9% | [16] 28.9% | [19] 28.1% | [17] 63.1% | [18] 41.5%

O=C(COc1ccccc1)N1N=C(c2ccc(Cl)cc2)CC1c1c[nH]c2ccccc12 (stereo not given)
inactive: [1] 85.3% | [2] 62.7% | [3] 25.7% | [4] 93.6% | [5] 60.8% | [6] 46% | [7] 72.1% | [8] 11.3% | [10] 10.8% | [12] 70.4% | [13] 112% | [15] 81.4% | [16] 30.2% | [19] 77.9% | [17] 93.7% | [18] 83%
active: [9] -8.31%

CCn1cc(C(=O)O)c(=O)c2cc(F)c(N3CCN(S(=O)(=O)c4ccc(Cl)cc4Cl)CC3)cc21
active: [1] -18.1% | [3] -13.4% | [5] -54.6% | [6] 4.75% | [7] -0.0481% | [8] 2.78% | [9] 1.8% | [10] -19.7% | [11] 9.07% | [12] 5.84% | [13] 7.92% | [16] 7.5% | [19] 7.89% | [18] 9.34%
inactive: [2] 10.3% | [4] 12.4% | [14] 129%
